For six compounds, inhibition results are on record in ChEMBL document CHEMBL1961873, “Compounds: GSK PKIS; Assays: Nanosyn kinase panel” (2012).

The target in test [1] is 5'-AMP-activated protein kinase catalytic subunit alpha-2 (Homo sapiens) (UniProt P54646). As to conditions: at 1 µM.
For test [2], the target named is T1, NUAK family SNF1-like kinase 1 (Homo sapiens) (UniProt O60285).
T1 sequence (whole entry): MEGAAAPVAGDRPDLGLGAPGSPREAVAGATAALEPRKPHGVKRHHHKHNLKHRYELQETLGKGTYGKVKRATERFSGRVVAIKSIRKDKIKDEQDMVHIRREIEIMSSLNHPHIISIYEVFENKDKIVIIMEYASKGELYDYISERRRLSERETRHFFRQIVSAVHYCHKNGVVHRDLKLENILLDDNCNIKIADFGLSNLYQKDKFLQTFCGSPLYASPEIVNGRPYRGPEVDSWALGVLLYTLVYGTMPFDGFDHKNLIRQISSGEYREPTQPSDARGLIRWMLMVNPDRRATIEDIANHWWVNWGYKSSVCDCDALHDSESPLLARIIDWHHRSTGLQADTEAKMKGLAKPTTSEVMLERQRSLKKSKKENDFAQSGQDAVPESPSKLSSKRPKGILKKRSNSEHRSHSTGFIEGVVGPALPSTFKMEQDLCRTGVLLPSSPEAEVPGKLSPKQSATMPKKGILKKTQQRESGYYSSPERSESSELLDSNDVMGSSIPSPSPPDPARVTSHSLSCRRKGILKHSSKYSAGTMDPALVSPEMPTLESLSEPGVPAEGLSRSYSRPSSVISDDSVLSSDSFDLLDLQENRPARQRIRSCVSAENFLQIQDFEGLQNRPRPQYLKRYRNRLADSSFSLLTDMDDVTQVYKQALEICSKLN
As to conditions: at 0.1 µM.

The target in test [3] is T1, NUAK family SNF1-like kinase 1 (Homo sapiens). As to conditions: at 1 µM.
Test [4] concerns the target T2, Serine/threonine-protein kinase BRSK1 (Homo sapiens) (UniProt Q8TDC3).
T2 sequence (whole entry): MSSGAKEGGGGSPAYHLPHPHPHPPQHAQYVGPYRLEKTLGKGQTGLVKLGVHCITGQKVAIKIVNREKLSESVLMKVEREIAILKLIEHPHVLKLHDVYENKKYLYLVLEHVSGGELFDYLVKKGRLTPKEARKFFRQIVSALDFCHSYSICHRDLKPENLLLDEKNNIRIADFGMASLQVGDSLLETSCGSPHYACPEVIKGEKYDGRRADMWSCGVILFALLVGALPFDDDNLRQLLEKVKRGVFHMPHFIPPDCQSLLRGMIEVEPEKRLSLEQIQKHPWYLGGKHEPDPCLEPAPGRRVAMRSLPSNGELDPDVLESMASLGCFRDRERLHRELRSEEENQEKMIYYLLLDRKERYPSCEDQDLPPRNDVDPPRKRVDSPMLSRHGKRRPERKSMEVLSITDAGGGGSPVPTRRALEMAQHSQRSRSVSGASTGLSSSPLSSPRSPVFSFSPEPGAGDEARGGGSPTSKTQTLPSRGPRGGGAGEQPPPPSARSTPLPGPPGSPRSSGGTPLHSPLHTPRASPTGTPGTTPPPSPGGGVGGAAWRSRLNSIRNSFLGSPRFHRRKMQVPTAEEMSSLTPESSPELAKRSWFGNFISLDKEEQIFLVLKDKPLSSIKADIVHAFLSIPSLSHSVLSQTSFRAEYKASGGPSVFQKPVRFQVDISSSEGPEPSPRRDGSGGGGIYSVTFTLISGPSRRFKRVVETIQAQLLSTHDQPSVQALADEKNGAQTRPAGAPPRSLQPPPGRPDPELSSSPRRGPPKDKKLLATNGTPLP
As to conditions: at 0.1 µM.

Test [5] concerns the target T2, Serine/threonine-protein kinase BRSK1 (Homo sapiens). As to conditions: at 1 µM.
The target of test [6] is T3, Serine/threonine-protein kinase BRSK2 (Homo sapiens) (UniProt Q8IWQ3).
T3 sequence (whole entry): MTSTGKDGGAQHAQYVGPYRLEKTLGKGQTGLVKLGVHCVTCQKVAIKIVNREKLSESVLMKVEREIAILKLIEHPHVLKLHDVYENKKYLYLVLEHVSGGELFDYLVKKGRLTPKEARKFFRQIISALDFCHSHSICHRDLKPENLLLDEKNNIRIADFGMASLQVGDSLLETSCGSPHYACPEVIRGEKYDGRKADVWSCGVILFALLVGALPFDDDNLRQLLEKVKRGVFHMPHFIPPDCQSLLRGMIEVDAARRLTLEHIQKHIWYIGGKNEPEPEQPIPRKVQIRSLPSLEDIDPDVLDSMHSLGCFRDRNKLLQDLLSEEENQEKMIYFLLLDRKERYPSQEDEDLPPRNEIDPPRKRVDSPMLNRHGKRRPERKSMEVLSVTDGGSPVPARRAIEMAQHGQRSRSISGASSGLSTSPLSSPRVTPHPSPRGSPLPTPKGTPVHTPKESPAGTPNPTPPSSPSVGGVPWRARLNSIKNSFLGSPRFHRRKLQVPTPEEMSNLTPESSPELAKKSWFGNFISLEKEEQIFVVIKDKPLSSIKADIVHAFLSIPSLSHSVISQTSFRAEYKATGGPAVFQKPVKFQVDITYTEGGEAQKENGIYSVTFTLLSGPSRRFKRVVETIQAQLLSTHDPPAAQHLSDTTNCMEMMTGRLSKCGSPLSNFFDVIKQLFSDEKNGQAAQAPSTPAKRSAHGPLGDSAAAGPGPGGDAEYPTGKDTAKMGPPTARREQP
As to conditions: at 0.1 µM.

Test [7] addresses T3, Serine/threonine-protein kinase BRSK2 (Homo sapiens). As to conditions: at 1 µM.
Test [8] addresses Calcium/calmodulin-dependent protein kinase type 1D (Homo sapiens) (UniProt Q8IU85). As to conditions: at 0.1 µM.
Test [9] shares this target. As to conditions: at 1 µM.
Test [10] deals with Calcium/calmodulin-dependent protein kinase type II subunit alpha (Homo sapiens) (UniProt Q9UQM7). As to conditions: at 0.1 µM.
For test [11] the target is unchanged. As to conditions: at 1 µM.
The target of test [12] is Calcium/calmodulin-dependent protein kinase type II subunit delta (Homo sapiens) (UniProt Q13557). As to conditions: at 0.1 µM.
Test [13] has the same target. As to conditions: at 1 µM.
The target of test [14] is T4, Calcium/calmodulin-dependent protein kinase type IV (Homo sapiens) (UniProt Q16566).
T4 sequence (whole entry): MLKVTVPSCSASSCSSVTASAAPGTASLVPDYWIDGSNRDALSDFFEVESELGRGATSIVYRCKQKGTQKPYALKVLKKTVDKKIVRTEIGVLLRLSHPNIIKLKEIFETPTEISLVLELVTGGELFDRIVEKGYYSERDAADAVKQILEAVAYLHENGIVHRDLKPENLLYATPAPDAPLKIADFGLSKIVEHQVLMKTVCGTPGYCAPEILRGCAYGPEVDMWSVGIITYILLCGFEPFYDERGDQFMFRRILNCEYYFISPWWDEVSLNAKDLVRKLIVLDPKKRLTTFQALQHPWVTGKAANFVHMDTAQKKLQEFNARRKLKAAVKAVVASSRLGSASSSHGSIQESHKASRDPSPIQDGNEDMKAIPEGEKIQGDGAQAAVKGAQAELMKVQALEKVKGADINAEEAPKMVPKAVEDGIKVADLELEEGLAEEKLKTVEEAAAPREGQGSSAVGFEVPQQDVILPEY
As to conditions: at 0.1 µM.

Test [15] concerns the target T4, Calcium/calmodulin-dependent protein kinase type IV (Homo sapiens). As to conditions: at 1 µM.
For test [16], the target named is T5, Serine/threonine-protein kinase Chk1 (Homo sapiens) (UniProt O14757).
T5 sequence (whole entry): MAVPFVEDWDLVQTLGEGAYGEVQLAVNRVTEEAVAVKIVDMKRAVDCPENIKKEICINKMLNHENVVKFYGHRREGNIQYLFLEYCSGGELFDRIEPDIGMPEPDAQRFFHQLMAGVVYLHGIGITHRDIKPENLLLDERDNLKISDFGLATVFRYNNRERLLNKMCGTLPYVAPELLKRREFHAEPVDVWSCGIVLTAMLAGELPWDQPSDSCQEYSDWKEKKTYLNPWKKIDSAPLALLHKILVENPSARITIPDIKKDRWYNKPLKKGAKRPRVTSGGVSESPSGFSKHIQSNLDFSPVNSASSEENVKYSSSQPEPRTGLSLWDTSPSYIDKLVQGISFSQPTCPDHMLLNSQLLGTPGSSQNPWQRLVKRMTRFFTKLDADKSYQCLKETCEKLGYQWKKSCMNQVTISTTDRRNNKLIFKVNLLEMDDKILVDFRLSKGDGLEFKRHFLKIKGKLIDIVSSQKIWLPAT
As to conditions: at 0.1 µM.

For test [17], the target named is T5, Serine/threonine-protein kinase Chk1 (Homo sapiens). As to conditions: at 1 µM.
Test [18] has as its target Serine/threonine-protein kinase Chk2 (Homo sapiens) (UniProt O96017). As to conditions: at 0.1 µM.
Test [19] has the same target. As to conditions: at 1 µM.
For test [20], the target named is Death-associated protein kinase 1 (Homo sapiens) (UniProt P53355). As to conditions: at 0.1 µM.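 Further: reported figure is the mean inhibition of DAPK1.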
Sequence of Death-associated protein kinase 1 (Homo sapiens) (P53355 whole entry, looked up): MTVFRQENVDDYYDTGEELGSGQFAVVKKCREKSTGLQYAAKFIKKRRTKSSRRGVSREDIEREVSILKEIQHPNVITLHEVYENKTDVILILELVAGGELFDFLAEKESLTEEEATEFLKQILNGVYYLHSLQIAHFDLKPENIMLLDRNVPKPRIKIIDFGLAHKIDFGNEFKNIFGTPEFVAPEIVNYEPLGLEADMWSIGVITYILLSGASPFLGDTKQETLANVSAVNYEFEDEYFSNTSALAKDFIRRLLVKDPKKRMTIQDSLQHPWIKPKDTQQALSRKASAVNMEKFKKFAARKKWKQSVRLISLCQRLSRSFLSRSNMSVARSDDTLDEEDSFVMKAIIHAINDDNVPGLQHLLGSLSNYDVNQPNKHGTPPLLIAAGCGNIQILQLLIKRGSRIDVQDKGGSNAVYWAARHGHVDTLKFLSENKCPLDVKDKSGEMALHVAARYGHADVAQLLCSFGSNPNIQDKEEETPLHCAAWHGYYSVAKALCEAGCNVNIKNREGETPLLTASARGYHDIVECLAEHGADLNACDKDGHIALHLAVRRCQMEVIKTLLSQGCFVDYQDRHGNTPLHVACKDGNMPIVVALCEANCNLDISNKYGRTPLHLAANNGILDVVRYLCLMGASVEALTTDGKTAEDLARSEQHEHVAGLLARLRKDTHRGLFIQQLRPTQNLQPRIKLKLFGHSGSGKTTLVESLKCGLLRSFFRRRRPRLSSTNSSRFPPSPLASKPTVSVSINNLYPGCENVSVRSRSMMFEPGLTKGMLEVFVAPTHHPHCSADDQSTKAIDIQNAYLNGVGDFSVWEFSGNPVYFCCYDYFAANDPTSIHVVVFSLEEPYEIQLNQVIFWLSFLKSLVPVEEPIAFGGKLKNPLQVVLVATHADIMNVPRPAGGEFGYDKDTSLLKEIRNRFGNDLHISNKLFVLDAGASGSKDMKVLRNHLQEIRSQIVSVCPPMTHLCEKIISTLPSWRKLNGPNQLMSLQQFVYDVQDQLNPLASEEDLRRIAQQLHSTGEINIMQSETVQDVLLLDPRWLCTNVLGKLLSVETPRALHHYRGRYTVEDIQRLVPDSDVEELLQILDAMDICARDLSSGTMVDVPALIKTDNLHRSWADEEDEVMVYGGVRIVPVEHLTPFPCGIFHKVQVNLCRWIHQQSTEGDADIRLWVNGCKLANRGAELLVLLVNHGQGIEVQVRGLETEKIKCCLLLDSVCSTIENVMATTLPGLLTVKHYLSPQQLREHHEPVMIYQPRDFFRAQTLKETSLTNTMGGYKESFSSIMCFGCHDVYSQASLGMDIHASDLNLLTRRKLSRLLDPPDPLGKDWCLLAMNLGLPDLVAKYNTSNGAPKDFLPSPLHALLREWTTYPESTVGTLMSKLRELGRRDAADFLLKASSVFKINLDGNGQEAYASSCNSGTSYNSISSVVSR

Sequence of 5'-AMP-activated protein kinase catalytic subunit alpha-2 (Homo sapiens) (P54646 whole entry, looked up): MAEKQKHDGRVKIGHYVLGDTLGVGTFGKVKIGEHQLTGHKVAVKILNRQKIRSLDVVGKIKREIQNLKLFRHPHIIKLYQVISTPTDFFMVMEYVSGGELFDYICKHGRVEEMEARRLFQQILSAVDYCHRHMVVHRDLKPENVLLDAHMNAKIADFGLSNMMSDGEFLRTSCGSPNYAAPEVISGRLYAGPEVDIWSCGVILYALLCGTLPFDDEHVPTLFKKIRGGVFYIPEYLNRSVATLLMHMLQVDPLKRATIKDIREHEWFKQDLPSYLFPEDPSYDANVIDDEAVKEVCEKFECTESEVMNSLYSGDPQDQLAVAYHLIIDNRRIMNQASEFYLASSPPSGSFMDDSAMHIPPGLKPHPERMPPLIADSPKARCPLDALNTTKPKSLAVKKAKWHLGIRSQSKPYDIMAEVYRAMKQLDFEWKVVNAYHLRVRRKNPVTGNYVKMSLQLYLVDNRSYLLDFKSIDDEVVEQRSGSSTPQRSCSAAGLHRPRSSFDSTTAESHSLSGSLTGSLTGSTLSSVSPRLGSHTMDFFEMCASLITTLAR
Sequence of Calcium/calmodulin-dependent protein kinase type II subunit alpha (Homo sapiens) (Q9UQM7 whole entry): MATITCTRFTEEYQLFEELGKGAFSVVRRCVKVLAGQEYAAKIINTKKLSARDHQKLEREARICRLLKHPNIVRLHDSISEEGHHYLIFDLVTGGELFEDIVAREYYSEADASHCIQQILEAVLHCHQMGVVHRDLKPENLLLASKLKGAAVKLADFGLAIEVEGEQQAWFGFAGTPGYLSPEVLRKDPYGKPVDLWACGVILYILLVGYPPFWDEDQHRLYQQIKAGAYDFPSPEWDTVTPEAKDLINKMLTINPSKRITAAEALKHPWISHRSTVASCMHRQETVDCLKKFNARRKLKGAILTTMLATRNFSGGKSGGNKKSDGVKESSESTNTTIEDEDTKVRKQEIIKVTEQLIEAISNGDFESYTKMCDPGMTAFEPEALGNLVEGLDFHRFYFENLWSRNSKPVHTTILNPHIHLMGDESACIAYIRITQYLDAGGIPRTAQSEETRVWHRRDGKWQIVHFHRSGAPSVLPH
Sequence of Calcium/calmodulin-dependent protein kinase type 1D (Homo sapiens) (Q8IU85 whole entry, looked up): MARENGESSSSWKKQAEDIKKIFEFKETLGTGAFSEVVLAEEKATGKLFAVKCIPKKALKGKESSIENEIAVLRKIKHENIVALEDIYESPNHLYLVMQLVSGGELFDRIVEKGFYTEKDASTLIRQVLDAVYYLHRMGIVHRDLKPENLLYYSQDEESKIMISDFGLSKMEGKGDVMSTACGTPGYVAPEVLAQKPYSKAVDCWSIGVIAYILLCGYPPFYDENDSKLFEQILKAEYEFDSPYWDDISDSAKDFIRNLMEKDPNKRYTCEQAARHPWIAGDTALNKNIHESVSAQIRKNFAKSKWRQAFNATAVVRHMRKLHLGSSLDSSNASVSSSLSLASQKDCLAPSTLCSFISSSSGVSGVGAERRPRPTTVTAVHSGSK
Sequence of Serine/threonine-protein kinase Chk2 (Homo sapiens) (O96017 whole entry): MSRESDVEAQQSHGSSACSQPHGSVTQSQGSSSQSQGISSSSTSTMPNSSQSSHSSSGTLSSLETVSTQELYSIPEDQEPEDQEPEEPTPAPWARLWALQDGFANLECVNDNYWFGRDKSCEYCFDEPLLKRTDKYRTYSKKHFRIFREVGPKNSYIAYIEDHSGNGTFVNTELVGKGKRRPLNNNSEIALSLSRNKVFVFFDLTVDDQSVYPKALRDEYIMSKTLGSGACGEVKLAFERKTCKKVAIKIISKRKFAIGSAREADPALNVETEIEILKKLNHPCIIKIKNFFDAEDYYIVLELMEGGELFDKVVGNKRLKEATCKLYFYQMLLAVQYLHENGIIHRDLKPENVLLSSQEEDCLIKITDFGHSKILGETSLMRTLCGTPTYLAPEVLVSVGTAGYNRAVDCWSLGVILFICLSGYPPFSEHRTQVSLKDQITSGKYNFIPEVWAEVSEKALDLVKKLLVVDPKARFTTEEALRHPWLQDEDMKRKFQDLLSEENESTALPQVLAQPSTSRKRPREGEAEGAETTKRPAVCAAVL
Sequence of Calcium/calmodulin-dependent protein kinase type II subunit delta (Homo sapiens) (Q13557 whole entry): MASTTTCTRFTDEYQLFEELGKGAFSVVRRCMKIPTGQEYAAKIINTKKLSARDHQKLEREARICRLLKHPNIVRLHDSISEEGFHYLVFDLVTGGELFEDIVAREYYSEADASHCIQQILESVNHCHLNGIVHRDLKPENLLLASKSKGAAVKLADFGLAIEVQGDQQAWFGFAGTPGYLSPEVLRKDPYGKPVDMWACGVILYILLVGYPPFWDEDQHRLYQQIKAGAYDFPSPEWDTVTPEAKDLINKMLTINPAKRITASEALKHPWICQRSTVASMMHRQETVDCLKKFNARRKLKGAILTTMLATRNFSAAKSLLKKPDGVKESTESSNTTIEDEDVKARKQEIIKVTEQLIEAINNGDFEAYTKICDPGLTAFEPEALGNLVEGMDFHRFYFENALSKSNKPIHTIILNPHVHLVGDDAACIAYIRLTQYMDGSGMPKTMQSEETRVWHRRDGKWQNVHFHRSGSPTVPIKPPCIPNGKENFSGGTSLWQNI

The term inhibition denotes the relative decrease from the control value, in per cent. In the case of `FC(F)(F)c1cccc(Nc2nccc(-c3cnn4nc(-c5ccccc5)ccc34)n2)c1`, the inhibition in [1] was 2.89%; in [2], -0.22%; in [3] it was 4.2%; in [4], -0.11%; in test [5], 4.72%; in [6], 1.87%. In addition, the inhibition in [7] is 2.68%; in test [8], 0.17%; in [9], 0.28%; in [10], 0.97%; in test [11] it was -0.96%; in test [12], 0.96%. For the same compound, the inhibition in [13] is -1.12%; in test [14] it was 1.79%; in [15], -1.25%; in [16], 3.93%; in [17], 1.39%; in test [18] it was 0.57%. The inhibition in test [19] was found to be 1.27%; in test [20] it was 3.36%.
Regarding `Cc1ccc(NC(=O)c2ccoc2)cc1-c1ccc(C(=O)NCC2CC2)cc1`, the inhibition in test [1] was 1.09%; in test [2], -0.47%; in [3], -0.78%; in test [4], 0%; in test [5], 0.43%; in [6] it was 1.99%. Moreover, the inhibition in [7] was 0.95%; in test [8] it was -0.63%; in test [9] it was -1.53%; in test [10] it was 1.08%; in test [11], -3.72%; in test [12] it was 1.18%. Further, the inhibition in [13] is -0.48%; in [14], -0.8%; in test [15], -1.43%; in [16], 2%; in test [17], 1.01%; in test [18], 1.96%. Moreover, the inhibition in test [19] came out at 1.43%; in test [20], 3.89%.
In the case of `CN(C)c1ccc2c(c1)/C(=C/Nc1ccc(S(N)(=O)=O)cc1)C(=O)N2`, the inhibition in test [1] was 26.8%; in test [2] it was 39.5%; in [3] it was 55.6%; in test [4] it was 11.3%; in test [5], 42.7%; in [6] it was 18.5%. The inhibition amounted to 54.2% in [7]; 0.43% in test [8]; 4.29% in test [9]; 3.79% in test [10]; 3.56% in [11]; 2.54% in test [12]. Also, the inhibition in [13] was 15%; in [14], 0.96%; in test [15] it was 0.42%; in [16], 8.69%; in test [17] it was 34.9%; in [18] it was 1.42%. Besides, the inhibition was found to be 10.6% in test [19] and 1.57% in test [20].
Consider `CCc1ccc(Oc2nccc(-c3c(-c4ccc(F)cc4)ncn3C3CCNCC3)n2)cc1`, for which the inhibition is 7.27% in test [1]; -0.89% in test [2]; 3.95% in [3]; 1.81% in [4]; -0.56% in test [5]; 1.84% in test [6]. For the same compound, the inhibition is 3.86% in test [7]; 1.54% in [8]; 3.63% in test [9]; 4.59% in test [10]; 5.86% in test [11]; 4.44% in test [12]. For the same compound, the inhibition in test [13] turned out to be 7.05%; in test [14], 2.89%; in test [15], 5.14%; in test [16], 4.54%; in test [17], 6.62%; in test [18], 3.02%. The inhibition in test [19] was 5.66%; in test [20], 4.58%.
With `Nc1nccc(-c2c(-c3ccc(F)cc3)ncn2C2CCC(O)CC2)n1` (stereo not given), the inhibition in [1] was -1.6%; in test [2] it was 9.02%; in test [3], 39.9%; in test [4] it was 0.33%; in test [5], 1.44%; in test [6], 1.13%. Also, the inhibition in [7] is 1.19%; in test [8], -2.47%; in [9] it was -0.75%; in test [10] it was -3.31%; in test [11], -3.25%; in [12] it was -1.92%. Further, the inhibition in test [13] was 1.53%; in test [14] it was 9.35%; in test [15], -0.1%; in test [16] it was -3.08%; in test [17] it was 0.13%; in [18], -1.95%. Besides, the inhibition was -1.72% in [19] and -1.1% in [20].
Consider `COc1ccc2cc(-c3c(-c4ccncc4)nc(-c4ccc([S+](C)[O-])cc4C)n3C)ccc2c1` (stereo not given), for which the inhibition was 1.05% in test [1]; -1.98% in [2]; 4.95% in test [3]; -0.02% in test [4]; 3.28% in test [5]; 0.33% in test [6]. For the same compound, the inhibition in test [7] was 3.47%; in test [8], 0%; in test [9], 1.15%; in test [10] it was -2.89%; in [11] it was -1.04%; in test [12], -0.62%. Moreover, the inhibition is 0.45% in test [13]; 0.58% in test [14]; 1.17% in [15]; -4.29% in [16]; -9.96% in test [17]; -6.42% in test [18]. In addition, the inhibition in test [19] was -5.67%; in test [20], -9.46%.
